This is an account of results in PubChem BioAssay (NCI).

Common to all, as to test: NCI-60 one-dose screen, 48 h (100 = growth as untreated, 0 = no growth, -100 = all killed)
One assay relates to SK-MEL-2 melanoma. The conditions noted are these: 10 µM unless noted.
A further assay relates to EKVX NSCLC. The note with it: 10 µM unless noted.
Another assay deals with SN12C renal. The conditions noted are these: 10 µM unless noted.
The next assay relates to UO-31 renal. The note with it: 10 µM unless noted.
A further assay concerns TK-10 renal. The note with it: 10 µM unless noted.
The next assay has as its system ACHN renal. The conditions noted are these: 10 µM unless noted.
In a further assay the test system is CAKI-1 renal. The conditions noted are these: 10 µM.
The test system of the next assay is A498 renal. The conditions noted are these: 10 µM unless noted.
In the next assay the test system is CCRF-CEM leukemia. The conditions noted are these: 10 µM unless noted.
The next assay deals with MOLT-4 leukemia. The conditions noted are these: 10 µM unless noted.
The subject of another assay is SR leukemia. The conditions noted are these: 10 µM unless noted.
The next assay deals with RPMI-8226 leukemia. The note with it: 10 µM unless noted.
A further assay relates to OVCAR-8 ovarian. The conditions noted are these: 10 µM unless noted.
Another assay concerns OVCAR-5 ovarian. The conditions noted are these: 10 µM unless noted.
The test system of another assay is OVCAR-4 ovarian. The note with it: 10 µM unless noted.
For a further assay, the system named is IGROV1 ovarian. The note with it: 10 µM unless noted.
In the next assay the test system is OVCAR-3 ovarian. The conditions noted are these: 10 µM unless noted.
For another assay, the system named is HS 578T breast. The note with it: 10 µM unless noted.
The next assay has as its system NCI/ADR-RES ovarian. The conditions noted are these: 10 µM unless noted.
In the next assay the test system is SK-OV-3 ovarian. The note with it: 10 µM unless noted.

This is part of a sample that, as a whole, favours compounds with a hit. Of some 83,000 tested, about 20% had one in any assay.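 The test compound was applied at a single concentration to cells in 96-well plates for 48 hours, and percent growth was recorded.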 A number with no mark means an inactive call. Calls of active or inactive are those of the source. How the source made its calls: active means growth percent below 10; inactive means the rest.

Consider `O=C1[C@@H]2Cc3c([nH]c4ccccc34)[C@H](c3c(Cl)cccc3Cl)N2C(=O)CN1C1CCN(Cc2ccccc2)CC1`, for which the growth was 85.7% in the assay with SK-MEL-2 melanoma; 53.6% in the assay with EKVX NSCLC; 15.5% in the assay on SN12C renal; 14% in the assay on UO-31 renal; 89.2% with TK-10 renal; 43.5% with ACHN renal. Moreover, the growth in the assay with CAKI-1 renal is 74.3%; in the assay with A498 renal it was 66.3%; in the assay on CCRF-CEM leukemia, 3.54% (active); with MOLT-4 leukemia, 12.8%; in the assay on SR leukemia it was 1.57% (active); in the assay with RPMI-8226 leukemia, 7.38% (active). The growth in the assay with OVCAR-8 ovarian is 47.7%; in the assay on OVCAR-5 ovarian it was 63%; in the assay on OVCAR-4 ovarian, -0.678% (active); in the assay with IGROV1 ovarian, 24.6%; in the assay on OVCAR-3 ovarian it was 81.4%; in the assay on HS 578T breast, 28.5%. In addition, the growth with NCI/ADR-RES ovarian is 18.5%.

Regarding `Cc1ccc(/C=C/CC(=O)Nc2ccc(C(=O)Nc3ccc(F)cc3N)nc2)cn1`, the growth was 31.3% in the assay on SK-MEL-2 melanoma; 49.8% with EKVX NSCLC; 57.6% in the assay on SN12C renal; 25.3% in the assay on UO-31 renal; 6.58% (active) in the assay on TK-10 renal; 31.6% in the assay on ACHN renal. The growth is 26.4% in the assay on CAKI-1 renal; -3.27% (active) in the assay on A498 renal; 17.8% in the assay on CCRF-CEM leukemia; 18.1% in the assay with MOLT-4 leukemia; 31.4% with SR leukemia; 8.53% (active) in the assay with RPMI-8226 leukemia. Besides, the growth in the assay on OVCAR-8 ovarian was 29.1%; in the assay on OVCAR-5 ovarian, 38.5%; with OVCAR-4 ovarian, 43.9%; in the assay with IGROV1 ovarian, 43.9%; with OVCAR-3 ovarian it was 59%; with HS 578T breast, 35.6%. Further, the growth with NCI/ADR-RES ovarian was 53.6%.

Take `C#C[C@]1(O)CC[C@H]2[C@@H]3CC=C4c5sc(Nc6cc(Cl)ccn6)nc5CC[C@]4(C)[C@H]3CC[C@@]21C`: the growth in the assay on SK-MEL-2 melanoma was -4.31% (active); in the assay with EKVX NSCLC, -1.83% (active); in the assay with SN12C renal, 53.6%; in the assay on UO-31 renal, -51.3% (active); in the assay with TK-10 renal, 35.4%; in the assay on ACHN renal, 32.5%. Moreover, the growth in the assay on CAKI-1 renal is -19.9% (active); with A498 renal, -42.4% (active); in the assay on CCRF-CEM leukemia, 9.26% (active); in the assay with MOLT-4 leukemia, 4.35% (active); with SR leukemia it was 4.56% (active); in the assay on RPMI-8226 leukemia it was -22.9% (active). For the same compound, the growth with OVCAR-8 ovarian is 48.7%; in the assay with OVCAR-5 ovarian it was 47.5%; in the assay on OVCAR-4 ovarian it was 68.1%; in the assay with SK-OV-3 ovarian it was -1.88% (active); in the assay with HS 578T breast, -3.53% (active); with NCI/ADR-RES ovarian, 34.7%.

Take `Nc1cc(F)ccc1NC(=O)c1ccc(NC(=O)C/C=C/c2cccnc2)cn1`: the growth in the assay on SK-MEL-2 melanoma was 9.74% (active); in the assay on EKVX NSCLC, 49.7%; in the assay with SN12C renal, 20.1%; with UO-31 renal it was 5.53% (active); with TK-10 renal it was 22.3%; in the assay on ACHN renal, 31.3%. Besides, the growth with CAKI-1 renal is 33.9%; in the assay on A498 renal, -13.2% (active); in the assay with CCRF-CEM leukemia, 15.1%; with MOLT-4 leukemia, 24.7%; in the assay on SR leukemia it was 24.6%; in the assay with RPMI-8226 leukemia, -3.11% (active). The growth was 17.8% in the assay on OVCAR-8 ovarian; 21.4% in the assay with OVCAR-5 ovarian; 29.1% in the assay with OVCAR-4 ovarian; 34.9% in the assay on SK-OV-3 ovarian; 27.4% in the assay with OVCAR-3 ovarian; 21.1% in the assay on HS 578T breast. Further, the growth with NCI/ADR-RES ovarian is 20.4%.

Consider `Cc1ccc(-c2csc(N/N=C/c3nc4ccccc4n3C3CC3)n2)cc1`, for which the growth was 74.7% with SK-MEL-2 melanoma; 97.5% in the assay on EKVX NSCLC; 82.8% with SN12C renal; 16.1% in the assay with UO-31 renal; 141% in the assay with TK-10 renal; 1.34% (active) with ACHN renal. Moreover, the growth in the assay on CAKI-1 renal was 77.9%; with A498 renal, 78.3%; with CCRF-CEM leukemia it was -20.9% (active); with MOLT-4 leukemia, 37.3%; in the assay with SR leukemia, 25.1%; in the assay with RPMI-8226 leukemia it was 84.8%. Besides, the growth in the assay with OVCAR-8 ovarian is 18.9%; with OVCAR-5 ovarian it was 105%; in the assay with OVCAR-4 ovarian, 93.1%; in the assay with SK-OV-3 ovarian, 120%; with IGROV1 ovarian it was 57.8%; in the assay on NCI/ADR-RES ovarian, 72.9%.

With `O=C1c2cc(Br)ccc2-n2c1nc1cc(Br)ccc1c2=O`, the growth in the assay on SK-MEL-2 melanoma was 73.4%; in the assay on EKVX NSCLC it was 59.5%; with SN12C renal, 76.6%; with UO-31 renal it was 62.6%; in the assay on TK-10 renal, 149%; in the assay on ACHN renal, 79%. In addition, the growth in the assay on CAKI-1 renal is 78.7%; in the assay on A498 renal, 125%; in the assay with CCRF-CEM leukemia, 71.9%; in the assay with MOLT-4 leukemia it was 67.7%; in the assay with SR leukemia, 65.8%; in the assay on RPMI-8226 leukemia it was 75.8%. Also, the growth was 78.3% in the assay on OVCAR-8 ovarian; 90.8% in the assay on OVCAR-5 ovarian; 64.7% in the assay on OVCAR-4 ovarian; 59.8% with IGROV1 ovarian; 47.3% with OVCAR-3 ovarian; 96.1% in the assay with HS 578T breast. For the same compound, in the assay with NCI/ADR-RES ovarian, the growth is 84.2%.

In the case of `COc1ccc(OC)c(NC2=C(Cl)C(=O)C(C)=C(C)C2=O)c1`, the growth in the assay on SK-MEL-2 melanoma was 95.7%; in the assay on EKVX NSCLC it was 77.4%; in the assay with SN12C renal, 92.8%; with UO-31 renal, 92.4%; with TK-10 renal it was 172%; with ACHN renal, 100%. In addition, the growth in the assay with CAKI-1 renal was 94%; in the assay with A498 renal, 91.6%; in the assay with CCRF-CEM leukemia, 12.9%; with MOLT-4 leukemia it was 36%; in the assay on SR leukemia, 96.5%; in the assay with RPMI-8226 leukemia, 65.9%. Moreover, the growth in the assay on OVCAR-8 ovarian was 95.6%; in the assay on OVCAR-5 ovarian, 109%; in the assay with OVCAR-4 ovarian it was 55.5%; in the assay with IGROV1 ovarian, 89.6%; in the assay with OVCAR-3 ovarian, 92.3%; in the assay on HS 578T breast, 92.8%. Besides, the growth in the assay on NCI/ADR-RES ovarian is 96.8%.

Regarding `CCCCCc1ccc(S(=O)(=O)N(C(C)=O)c2cccc(-c3csc(N(CCN4CCN(C)CC4)C(C)=O)n3)c2)cc1`, the growth in the assay with SK-MEL-2 melanoma was 92.8%; with EKVX NSCLC it was 61.8%; in the assay on SN12C renal, 62.6%; in the assay on UO-31 renal, -69.2% (active); in the assay on TK-10 renal, 99.2%; in the assay with ACHN renal, -10.5% (active). For the same compound, the growth with CAKI-1 renal was 20.5%; in the assay with A498 renal, 71.1%; in the assay on CCRF-CEM leukemia, 4.61% (active); with MOLT-4 leukemia it was -9.16% (active); in the assay on SR leukemia, -17.7% (active); in the assay with RPMI-8226 leukemia, -27.8% (active). Moreover, the growth in the assay with OVCAR-8 ovarian was 60.7%; with OVCAR-5 ovarian, 92.2%; in the assay with OVCAR-4 ovarian it was 47.1%; in the assay on SK-OV-3 ovarian, 100%; with IGROV1 ovarian, 46.8%; in the assay with HS 578T breast, 72.8%. Besides, the growth in the assay with NCI/ADR-RES ovarian is 48.3%.
